SF1 inhibitor = blocks the human nuclear receptor SF-1 | AID 525 | 65,000 compounds, 0.55% hits | CHO-K1 Gal4-SF-1 LBD luciferase reporter | inhibition, % at 10 µM | Q13285;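 active means inhibition above the mean inhibition of all tested compounds plus 3 SD, cut at about 48% in these data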;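 further: 0% = SF-1 transfected cells with DMSO and 100% = mock-transfected cells lacking SF-1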
Target sequence (Q13285 whole entry, looked up, the tested form may be a part): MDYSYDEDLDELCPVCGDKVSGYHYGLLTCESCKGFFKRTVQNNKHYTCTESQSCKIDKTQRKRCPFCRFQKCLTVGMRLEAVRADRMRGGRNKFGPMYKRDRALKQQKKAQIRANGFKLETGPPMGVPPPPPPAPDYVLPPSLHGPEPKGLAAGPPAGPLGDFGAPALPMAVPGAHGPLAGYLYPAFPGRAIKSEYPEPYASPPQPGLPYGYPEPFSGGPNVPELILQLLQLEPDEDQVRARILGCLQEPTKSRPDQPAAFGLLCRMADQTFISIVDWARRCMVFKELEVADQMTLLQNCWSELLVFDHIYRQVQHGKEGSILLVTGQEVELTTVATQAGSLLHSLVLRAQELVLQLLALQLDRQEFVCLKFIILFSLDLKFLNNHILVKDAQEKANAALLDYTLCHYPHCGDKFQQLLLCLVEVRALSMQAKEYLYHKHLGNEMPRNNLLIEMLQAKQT
* marks the source's active call; other numbers are inactive results. Shown is part of a subset that was picked to be rich in hits.

Results for CSCC[C@H](NC(=O)NCCC1=CCCCC1)C(=O)O ?
SF1 inhibitor: -9.4

How did CCc1nn2cc(-c3ccccc3)nc2s1 do in these assays?
SF1 inhibitor: 69.0*

Results for CN(C)CCCOC(=O)c1ccc(Br)cc1 ?
SF1 inhibitor: 4.2

What do the screens show for `C=CCNC(=O)C1CCN(c2nc(C)cc(-c3ccccc3)n2)CC1`?
SF1 inhibitor: -101.7

What do the screens show for `Nc1nonc1-c1nc2ccccc2n1Cc1ccc(Cl)cc1`?
SF1 inhibitor: 21.5

How did O=C(c1cccs1)c1cn(CC(=O)N2CCc3ccccc3C2)c2ccccc12 do in these assays?
SF1 inhibitor: 4.1

What do the screens show for `Cn1nc(C(C)(C)C)cc1C(=O)NCc1ccc(N2CCCC2=O)cc1`?
SF1 inhibitor: 69.4*

Results for CC(OC(=O)CNC(=O)c1ccc2c(c1)OCO2)C(=O)NCCC1=CCCCC1 (centres undefined) ?
SF1 inhibitor: 0.0

Results for O=C(COC(=O)Cn1cnc2ccccc21)NCCC1=CCCCC1 ?
SF1 inhibitor: -3.7

How did COc1ccc(CCNS(=O)(=O)c2ccccc2)cc1OC do in these assays?
SF1 inhibitor: 13.0

Results for CCCC(c1nnnn1CCOC)N1CCN(c2cccc(OC)c2)CC1 (centres undefined) ?
SF1 inhibitor: -0.4

Results for CC1CCCN(Cc2nc3c(c(=O)n(C)c(=O)n3C)n2CCCc2ccccc2)C1 (centres undefined) ?
SF1 inhibitor: 14.1

Results for COc1ccc(C(=O)Nc2ccc(C)cn2)c(OC)c1 ?
SF1 inhibitor: 82.1*

Results for CS(=O)(=O)N(CC(=O)NCc1ccncc1)c1cc(Cl)cc(Cl)c1 ?
SF1 inhibitor: 14.0

What do the screens show for `Cc1ccc(-c2csc3n[nH]c(=S)n23)cc1`?
SF1 inhibitor: -0.2

Results for O=C(Nc1ccc2c(c1)OCO2)c1c(Cl)nc2sccn12 ?
SF1 inhibitor: -66.1

What do the screens show for `Cc1cc(C(=O)CNCc2ccco2)c(C)n1-c1ccc(F)cc1`?
SF1 inhibitor: -52.9

What do the screens show for `C=CCn1c(SCc2c(C)noc2C)nc2cc(C(=O)O)ccc2c1=O`?
SF1 inhibitor: -17.2

How did Cn1cnnc1SCc1ccc(C#N)cc1Cl do in these assays?
SF1 inhibitor: 14.5

How did Cc1ccc2c(c1)nnn2C1CCN(S(=O)(=O)c2ccc(C(=O)N3CC(C)CC(C)C3)cc2)CC1 (centres undefined) do in these assays?
SF1 inhibitor: -24.0

How did CCSc1nc2c(cnn2-c2ccc(C)cc2)c(=O)[nH]1 do in these assays?
SF1 inhibitor: -10.2

What do the screens show for `O=C(O)c1cccc(COc2ccc(CO)cc2Cl)c1`?
SF1 inhibitor: 94.4*

What do the screens show for `O=C1NCCCC1C(=O)NCCN1C(=O)CCC1=O` (centres undefined)?
SF1 inhibitor: -15.6

How did COC(=O)/C(=C1/Oc2cc(C)oc(=O)c2S1)C(F)(F)F do in these assays?
SF1 inhibitor: 96.4*

Results for Oc1c(CN2CCCCC2)cc(Br)c2cccnc12 ?
SF1 inhibitor: 69.2*

Results for CCC(OC(=O)c1ccco1)C(=O)NCc1ccco1 (centres undefined) ?
SF1 inhibitor: 13.3

How did Cn1c(SCC(=O)Nc2sc3c(c2C#N)CCC3)nnc1C1COc2ccccc2O1 (centres undefined) do in these assays?
SF1 inhibitor: -3.7

Results for COc1ccc(-c2noc(CCCOc3ccccc3)n2)cc1OC ?
SF1 inhibitor: 11.3

How did O=c1oc2ccccc2c(N2CCCCC2)c1CN1CCCCC1 do in these assays?
SF1 inhibitor: 8.2

What do the screens show for `O=C(Cn1ccsc1=NC(=O)c1ccco1)c1ccccc1`?
SF1 inhibitor: 4.9

What do the screens show for `O=C(CSc1ccccn1)N1CCN(c2ccccc2)CC1`?
SF1 inhibitor: -1.0

Results for Cc1cc(C)n2cc(CSc3nnnn3C)nc2n1 ?
SF1 inhibitor: -6.9

What do the screens show for `CC(=O)Cc1nsc(Nc2ccc3c(c2)OCCO3)n1`?
SF1 inhibitor: -67.4

How did Cn1nc(CC(=O)Nc2ccc3c(c2)OCCO3)c2ccccc2c1=O do in these assays?
SF1 inhibitor: 62.4*

Results for O=C(CC1OC(=O)c2ccccc21)c1ccco1 (centres undefined) ?
SF1 inhibitor: 1.9

What do the screens show for `CCOc1cc(C(=O)Nc2ccc(S(=O)(=O)N3CCOCC3)cc2)cc(OCC)c1OCC`?
SF1 inhibitor: -12.5

How did C#CC(C)(C)NC(=O)c1ccccc1OC do in these assays?
SF1 inhibitor: -10.6

How did COc1cc2c(C#N)c(N3CCN(c4ccccc4OC)CC3)nc(N)c2c(N)n1 do in these assays?
SF1 inhibitor: 72.6*

What do the screens show for `COc1ccccc1C(=O)N1CCN(c2nc3cc(C)c(C)cc3cc2C#N)CC1`?
SF1 inhibitor: -19.3

What do the screens show for `COc1ccc(CN(C(=O)c2ccccc2OC)C2CCS(=O)(=O)C2)cc1` (centres undefined)?
SF1 inhibitor: 8.2

How did O=C(c1ccc2c3c(cccc13)C(=O)N(O)C2=O)N1CCCCC1 do in these assays?
SF1 inhibitor: 66.5*

How did COc1ccc(CN/C=C2\CCCCC2=O)cc1 do in these assays?
SF1 inhibitor: 0.5

Results for Cc1ccc2cc(C(c3nnnn3Cc3ccccc3)N3CCN(c4ccccc4)CC3)c(=O)[nH]c2c1 (centres undefined) ?
SF1 inhibitor: -5.4

Results for CC(C)c1ccc(NC(=O)C2CCCN(S(=O)(=O)c3cnc[nH]3)C2)cc1 (centres undefined) ?
SF1 inhibitor: -5.6

Results for CCN1C(=O)c2cccc3c(S(=O)(=O)NC(Cc4c[nH]c5ccccc45)C(=O)O)ccc1c23 (centres undefined) ?
SF1 inhibitor: 15.8

How did O=C(CSc1nnnn1C1CCCC1)Nc1cccc(NC(=O)c2ccco2)c1 do in these assays?
SF1 inhibitor: -2.8

How did Cc1nn(-c2ccccc2)c(C)c1C(=O)OCC(=O)c1c(N)n(CC(C)C)c(=O)n(C)c1=O do in these assays?
SF1 inhibitor: 55.1*

Results for O=C(OCC(=O)N1CCCCCC1)c1cccs1 ?
SF1 inhibitor: -54.8

What do the screens show for `N#Cc1c(NC(=O)CN2CCN(S(=O)(=O)c3ccc4c(c3)OCCO4)CC2)sc2c1CCC2`?
SF1 inhibitor: 4.2

Results for COC(=O)C1=C(CN2CCCc3ccccc32)NC(=O)NC1c1ccc(F)cc1 (centres undefined) ?
SF1 inhibitor: 74.8*

Results for COc1cc(C(=O)Nc2nnc(-c3sccc3C)s2)cc(OC)c1OC ?
SF1 inhibitor: 6.4

Results for CCOC(=O)c1ccc(N2Cc3cc(C)c(C)cc3C2)cc1O ?
SF1 inhibitor: 0.0

How did CCc1ccccc1NC(=O)c1nnn(CC(=O)Nc2ccccc2C)c1N do in these assays?
SF1 inhibitor: 4.1

How did CC(C)(CC(=O)O)Cc1nc(-c2ccc(Cl)cc2)no1 do in these assays?
SF1 inhibitor: -62.8

How did Cc1cc(N2CCN(c3nnnn3-c3ccccc3)CC2)n2ncnc2n1 do in these assays?
SF1 inhibitor: -6.1

How did O=C(O)c1ccc2c(c1)C(=O)N(Cc1ccccc1)C2=O do in these assays?
SF1 inhibitor: -4.6

What do the screens show for `COc1ccc(S(=O)(=O)N(Cc2ccccc2)Cc2nc3ccccc3c(=O)[nH]2)cc1`?
SF1 inhibitor: 12.5

What do the screens show for `O=C(CCCC(=O)N(CC(=O)NC1CCCCC1)CC1CCCO1)Nc1ccccn1` (centres undefined)?
SF1 inhibitor: -1.0

How did O=C(c1n[nH]c(=O)c2ccccc12)N1CCN(c2ccccc2Cl)CC1 do in these assays?
SF1 inhibitor: 1.0

Results for O=C(CN(Cc1ccco1)C(=O)CNS(=O)(=O)c1ccc(F)cc1)NCCc1ccccc1 ?
SF1 inhibitor: -1.7
